The values below come from PubChem BioAssay (NCATS).

Structures are written as SMILES. Results filed as inconclusive are left out. Calls of active or inactive are those of the source. Calls follow the shape of the dose curve; as a rule, active = well fitted curve in the direction sought with a large enough effect; inconclusive = small, poorly fitted or top-dose-only effect, or another doubt; inactive = no such curve, though single readings can be large; an effect the other way counts as inactive or inconclusive.
Potency is read from the fitted curve at half-maximal effect.

The first assay is described as follows: qHTS of pediatric cancer cell lines to identify multiple opportunities for drug repurposing: Primary screen for OHS-50 cells (AID 1347103). Also: nearly all actives have a fitted effect of over 40% in size.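 As to activity change, negative = cytotoxic: plate controls were DMSO neutral control for no effect and bortezomib positive control for full effect.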 As to conditions: OHS-50 osteosarcoma viability, CellTiter-Glo luminescence, 48 h; series mostly up to 57.3 µM; activity change, negative = cytotoxic: at the top concentration. A digest of the protocol:
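Cells (500-1,000/well) rested 5 h, then received compounds for 48 h; metabolically active cells were measured by CellTiter-Glo luminescence. Final concentrations spanned up to 46 µM (MIPE, 11-point) or 0.59 nM-46 µM (NPC, 8-point) in primary screens, 11-point in follow-ups.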
(In qHTS, concentration-response curves come from the screen itself.)
Consider `CCCCCCCCCCCCCCC[C@H](O)[C@@H](N)CO`, for which the “activity change, negative = cytotoxic” value was 6.86% (inactive).

As to `Cc1c(-c2ccccc2)oc2c(C(=O)OCCN3CCCCC3)cccc2c1=O`, the “activity change, negative = cytotoxic” value was 6.19% (inactive).

Regarding `CCN1CCN(C(=O)N[C@@H](C(=O)N[C@@H]2C(=O)N3C(C(=O)O)=C(CSc4nnnn4C)CS[C@H]23)c2ccc(O)cc2)C(=O)C1=O`, the “activity change, negative = cytotoxic” value was 9.17% (inactive).

For `COc1ccc(C(=O)c2ccccc2)c(O)c1`, the “activity change, negative = cytotoxic” value was -17.5% (inactive).

With `CCCCCCCCOc1ccc(C(=O)c2ccccc2)c(O)c1`, the “activity change, negative = cytotoxic” value is -13.7% (inactive).

For `CN1CCC[C@@H]1CCO[C@](C)(c1ccccc1)c1ccc(Cl)cc1`, the Potency is 15.5 µM (active).

As to `O=C1OC(CN2CCOCC2)CN1/N=C/c1ccc([N+](=O)[O-])o1` (centres undefined), the “activity change, negative = cytotoxic” value is 55.6% (inactive).

For `CC1CCc2c(N3CCC(O)CC3)c(F)cc3c(=O)c(C(=O)O)cn1c23` (centres undefined), the “activity change, negative = cytotoxic” value was 134% (inactive).

As to `COc1ccc2c(c1)c1c3n2CCN(C)C3=NCC1`, the “activity change, negative = cytotoxic” value was -9.26% (inactive).

As for `O=C(Nc1cccc(C2=NCCN2)c1)Nc1cccc(C2=NCCN2)c1`, the “activity change, negative = cytotoxic” value was 56.1% [at 19.7 µM] (inactive).

In the case of `CCCCCCCCCCCCCCCC(=O)O`, the “activity change, negative = cytotoxic” value was 9.22% (inactive).

Consider `Cc1cc(CC(=O)O)c(C)n1-c1ccc(Cl)cc1`, for which the “activity change, negative = cytotoxic” value was -15.9% (inactive).

With `CC(=O)Nc1ncc([N+](=O)[O-])s1`, the “activity change, negative = cytotoxic” value is 56.4% (inactive).

Regarding `CN1CCN(c2cc3c(cc2F)c(=O)c(C(=O)O)cn3-c2ccc(F)cc2)CC1`, the “activity change, negative = cytotoxic” value is 125% (inactive).

As for `C/C=C/C=N/NC(=O)c1ccncc1`, the “activity change, negative = cytotoxic” value is 10% (inactive).

On to `CC(C)CCCC(C)N` (centres undefined), for which the “activity change, negative = cytotoxic” value is 18.5% (inactive).

For `CCOc1ccccc1C(N)=O`, the “activity change, negative = cytotoxic” value was 4.62% (inactive).

`CCN1/C(=C/C=C/c2sc3ccccc3[n+]2CC)Sc2ccccc21`: the Potency is 0.601 µM (active).

As to `CCC1NC(=O)c2cc(S(N)(=O)=O)c(Cl)cc2N1` (centres undefined), the “activity change, negative = cytotoxic” value was 8.83% (inactive).

For `CCCN(CCC)S(=O)(=O)c1ccc(C(=O)O)cc1`, the “activity change, negative = cytotoxic” value is 8.35% (inactive).

`CCOc1cc(OCC)c(C(=O)CCC(=O)O)cc1OCC`: the “activity change, negative = cytotoxic” value is 6.23% (inactive).

The next assay is described as follows: qHTS of pediatric cancer cell lines to identify multiple opportunities for drug repurposing: Primary screen for RD cells (AID 1347104). Also: nearly all actives have a fitted effect of over 55% in size.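 As to activity change, negative = cytotoxic: plate controls were DMSO for no effect and bortezomib for full effect.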 The settings on record: RD rhabdomyosarcoma viability, CellTiter-Glo luminescence, 48 h; series mostly up to 46 µM; activity change, negative = cytotoxic: at the top concentration. A digest of the protocol: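 CRCs from 8- or 11-point titrations (lowest final 0.59 nM NPC, 0.78 nM MIPE). Cell viability: CellTiter-Glo after 48 h incubation, 15 min room-temperature development, luminescence imaging.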
For `CCCCCCCCCCCCCCC[C@H](O)[C@@H](N)CO`, the “activity change, negative = cytotoxic” value was 8.49% (inactive).

Take `Cc1c(-c2ccccc2)oc2c(C(=O)OCCN3CCCCC3)cccc2c1=O`: the “activity change, negative = cytotoxic” value was -4.8% (inactive).

Consider `CCN1CCN(C(=O)N[C@@H](C(=O)N[C@@H]2C(=O)N3C(C(=O)O)=C(CSc4nnnn4C)CS[C@H]23)c2ccc(O)cc2)C(=O)C1=O`, for which the “activity change, negative = cytotoxic” value was 8.1% (inactive).

Consider `COc1ccc(C(=O)c2ccccc2)c(O)c1`, for which the “activity change, negative = cytotoxic” value was 1.74% (inactive).

In the case of `CC(C)[N+](C)(C)CC(O)COc1cccc2ccccc12` (centres undefined), the “activity change, negative = cytotoxic” value is -14.9% (inactive).

`OCCOCCN1CCN(C2=Nc3ccccc3Sc3ccccc32)CC1`: the “activity change, negative = cytotoxic” value was -7.97% (inactive).

Consider `CCCCCCCCOc1ccc(C(=O)c2ccccc2)c(O)c1`, for which the “activity change, negative = cytotoxic” value is 15.7% (inactive).

Consider `O=C1C(CCS(=O)c2ccccc2)C(=O)N(c2ccccc2)N1c1ccccc1` (centres undefined), for which the “activity change, negative = cytotoxic” value is 14.2% (inactive).

Regarding `CN1CCC[C@@H]1CCO[C@](C)(c1ccccc1)c1ccc(Cl)cc1`, the Potency was 26.6 µM (active).

For `O=C1OC(CN2CCOCC2)CN1/N=C/c1ccc([N+](=O)[O-])o1` (centres undefined), the “activity change, negative = cytotoxic” value is 1.59% (inactive).

Turning to `CCCCN=C(N)N=C(N)N`, the “activity change, negative = cytotoxic” value was 1.44% (inactive).

With `CC1CCc2c(N3CCC(O)CC3)c(F)cc3c(=O)c(C(=O)O)cn1c23` (centres undefined), the “activity change, negative = cytotoxic” value is 6% (inactive).

With `Cc1ncc(CO)c(C=O)c1O`, the “activity change, negative = cytotoxic” value is -1.57% (inactive).

Regarding `COc1ccc2c(c1)c1c3n2CCN(C)C3=NCC1`, the “activity change, negative = cytotoxic” value was 9.87% (inactive).

For `O=C(Nc1cccc(C2=NCCN2)c1)Nc1cccc(C2=NCCN2)c1`, the “activity change, negative = cytotoxic” value is -11.8% [at 16.1 µM] (inactive).

As to `O=C(NC1CCN(CCc2c[nH]c3ccccc23)CC1)c1ccccc1`, the “activity change, negative = cytotoxic” value was -12.1% (inactive).

Take `CCCCCCCCCCCCCCCC(=O)O`: the “activity change, negative = cytotoxic” value was 3.96% (inactive).

For the compound `Cc1cc(CC(=O)O)c(C)n1-c1ccc(Cl)cc1`, the “activity change, negative = cytotoxic” value was -3.99% (inactive).

In the case of `CC(=O)Nc1ncc([N+](=O)[O-])s1`, the “activity change, negative = cytotoxic” value was 19% (inactive).

`NS(=O)(=O)c1cc2c(cc1Cl)NC(CC1CCCC1)NS2(=O)=O` (centres undefined): the “activity change, negative = cytotoxic” value is 3.35% (inactive).

As for `Cc1cccc(C)c1NC(=O)c1ccccc1C(=O)O`, the “activity change, negative = cytotoxic” value is 11.5% (inactive).

As for `CN1CCN(c2cc3c(cc2F)c(=O)c(C(=O)O)cn3-c2ccc(F)cc2)CC1`, the “activity change, negative = cytotoxic” value was 5.49% (inactive).

`C/C=C/C=N/NC(=O)c1ccncc1`: the “activity change, negative = cytotoxic” value is -6.99% (inactive).

As for `CC(C)CCCC(C)N` (centres undefined), the “activity change, negative = cytotoxic” value is 15.8% (inactive).

`COC(=O)C(c1ccccc1Cl)N1CCc2sccc2C1` (centres undefined): the “activity change, negative = cytotoxic” value is 9.94% (inactive).

Turning to `C[N+]1(CC2COC(c3ccccc3)(C3CCCCC3)O2)CCCCC1` (centres undefined), the “activity change, negative = cytotoxic” value is -19.3% (inactive).

Turning to `CC(=O)OCC(=O)[C@H]1CC[C@H]2[C@@H]3CCC4=CC(=O)CC[C@]4(C)[C@H]3CC[C@]12C`, the “activity change, negative = cytotoxic” value was 2.39% (inactive).

For `CCN1/C(=C/C=C/c2sc3ccccc3[n+]2CC)Sc2ccccc21`, the Potency was 1.16 µM (active).

As to `CCC1NC(=O)c2cc(S(N)(=O)=O)c(Cl)cc2N1` (centres undefined), the “activity change, negative = cytotoxic” value is 8.1% (inactive).

Consider `CN(CCCN1c2ccccc2CCc2ccccc21)CC(=O)c1ccc(Cl)cc1`, for which the “activity change, negative = cytotoxic” value is 0.507% (inactive).

In the case of `CCCN(CCC)S(=O)(=O)c1ccc(C(=O)O)cc1`, the “activity change, negative = cytotoxic” value was 20.1% (inactive).

As for `CCOc1cc(OCC)c(C(=O)CCC(=O)O)cc1OCC`, the “activity change, negative = cytotoxic” value was 8.28% (inactive).

As for `O=C(O)Cc1csc(-c2ccc(Cl)cc2)n1`, the “activity change, negative = cytotoxic” value is -4.5% (inactive).
